Among the data in PubChem BioAssay (NCI) are growth values, retold here.

About 83,000 compounds went through this panel and 20% of them were active in at least one assay; those are over-represented in the sample as a whole.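 Results are percent growth after 48 hours of single-concentration exposure. 100 means growth as in untreated cells, lower positive values show inhibition; negative values down to -100 show cell death.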 Values without a mark were called inactive. Active and inactive are the calls of the source. The calls were made as follows: active = growth percent below 10; inactive = the rest.

For the assay, the system named is HL-60(TB) leukemia. The assay can be described thus: NCI-60 one-dose screen, 48 h (100 = growth as untreated, 0 = no growth, -100 = all killed). Conditions: 10 µM unless noted.
As to `CCCCCCCCCCCCCCCCN=C(CC(=O)O)C(=O)O`, the growth was 72.6%.

Consider `COc1ccc(Br)cc1NC(=O)Nc1cccc2c1ccn2Cc1ccnc(N)c1`, for which the growth is 10.5%. To `Clc1ccc(Nc2nc(Nc3ccc(Cl)cc3)nc(Nc3ccc(-c4cc(-c5cccc(Cl)c5)on4)cc3)n2)cc1` belongs -50% (active); to `NC(N)=N/N=C(/c1ccccc1)c1ccccc1F`, -47% (active); to `Cc1ccc(C(=O)O)o1`, 101%. As to `CCCCC(O)c1ccccc1` (stereo not given), the growth was 99.2%. The result for `CCOC(=O)C(=CCC(C)C)C(=O)OCC` reads 40.5%; that for `COC(=O)C(Br)(C(=O)OC)C(Br)C(Br)C(Br)c1ccccc1` (stereo not given), 7.57% (active); that for `COc1cccc(/C=N/NC(=O)c2ccccc2Nc2ccnc(C(F)(F)F)c2)c1O`, 34.8%.

Take `CS(=O)CC1=NC(=N)N=C1CS(C)=O` (stereo not given): the growth is 91.2%. With `O=C(Nc1ccc(Cl)cc1Cl)Nc1ccc(-c2cccnc2)cc1N1CCC(CO)CC1`, the growth was 6.31% (active). Regarding `O=C(Nc1ccc(-n2ccc3c(NC(=O)c4ccccc4)nccc32)cc1)c1cccc(C(F)(F)F)c1`, the growth was 16.8%. The result for `COc1ccc(/C(C)=C(/c2ccc(OCCCN(C)C)cc2)c2ccc(OC(=O)c3ccccc3)cc2)cc1` reads 62.8%; that for `Cc1cccc(NC(=O)c2sc3nc4c(cc3c2N)CCCC4)c1C`, 9.11% (active); that for `c1ccc2cc(C[n+]3ccn(CCCCCCCCCCCCn4cc[n+](Cc5ccc6ccccc6c5)c4)c3)ccc2c1`, -69.5% (active). To `CC(C)C[C@H](NC(=O)Cn1ccc(Nc2ccccc2)cc1=O)B(O)O` belongs 2.13% (active); to `CCCCCCCCCCSc1ncnc2nc[nH]c12`, 73.9%; to `C=C1C(=O)O[C@H]2[C@H]1CC/C(COC(=O)NCc1ccc(Cn3c(=O)sn(CCCCl)c3=O)cc1)=C\CC[C@@]1(C)O[C@@H]21`, -50.6% (active). The result for `Cc1ccc2[nH]c3nc4cccnc4c(C)c3c2c1` reads 83.5%; that for `Cc1ccc(Cl)cc1NC(=O)CCl`, 33%; that for `C=CC(=O)Nc1cccc(-c2nc(SC)nc(Nc3cccc(OC)c3)c2C#N)c1`, 42.2%.

Take `CCN1C(=O)c2ccc3c4c(ccc(c24)C1=O)C(=O)N(CCCNCc1ccccc1OC)C3=O`: the growth was -52.6% (active). The result for `Brc1ccc(/C=C(/C2=NCCN2)n2ccc3ccccc32)cc1` reads 26.2%. As for `COc1cnc2c(c1)C(=O)c1c-2n(CCCN2CCN(C)CC2)c(=O)c2cc(Cl)ccc12`, the growth is 50.6%.

With `C=C(C)[C@@H]1CC[C@]2(C)[C@H](CC=C3[C@@H]4CC(C)(C)CC[C@]4(CO)CC[C@]32C)[C@@]1(C)CCCN`, the growth was -68.9% (active). To `CC(C)OCC(CCl)OC(=O)Nc1ccccc1` (stereo not given) belongs 97.3%.

For `CN1C(=O)NC(Cc2c[nH]c3c(Cl)cccc23)C1=O` (stereo not given), the growth was 98.6%.

As for `CCCCc1n(Cc2ccc3ccccc3n2)cc[n+]1Cc1ccc2ccccc2n1`, the growth is -44.7% (active). The result for `Clc1ccc(C2=NN[C@H](c3cn(-c4ccccc4)nc3-c3ccccc3)C2)cc1` reads 100%. To `CC(C)n1nc(C#Cc2cccc3cc(-c4cccc(C(F)(F)F)c4)ncc23)c2c(N)ncnc21` belongs 57.1%; to `CC(=O)Oc1c(C)c(OC(C)=O)c2c(c1C(C)=O)OC1CC(=O)C(C(C)=O)=C(O)C21C` (stereo not given), 79.4%. The result for `O=S(=O)(c1ccc(N/N=C\c2ccccc2Cl)cc1)c1ccc(N/N=C/c2ccccc2Cl)cc1` reads 74%; that for `COC(=O)C1=C(C)C(=O)CC1`, 86.7%. Take `COc1cc(OC)c(/C=C/C(=O)c2ccc(Nc3ncnc4ccccc34)cc2)c(OC)c1`: the growth was 2.85% (active). As to `O=C(Nc1c(Cl)cccc1Cl)Oc1cccc2cccnc12`, the growth is -5.41% [100 µM] (active). To `O=C(N/N=C(\CS(=O)(=O)c1ccccc1)c1cc2ccccc2oc1=O)c1ccccc1` belongs 105%. Regarding `O=C(Nc1cccc(-n2ccc3c(NC(=O)c4ccccc4)nccc32)c1)Nc1cc(C(F)(F)F)cc(C(F)(F)F)c1`, the growth was -17.6% (active). To `Nc1nc(Nc2ccccc2)n[nH]1` belongs 97.7%; to `COc1ccc2nc(-c3ccc(-c4noc(-c5ccc(Cl)cc5)n4)cc3)[nH]c2c1`, 104%; to `NCCCNc1nc2ccccc2c2c(=O)c3cc(OC(F)(F)F)ccc3sc12`, -41.5% (active).
